Source: PubChem BioAssay (EPA / NIEHS)
Values joined by “and” are separate entries in the source; they are usually repeats but may differ in a detail not shown here. Identical values can stand only once. Active and inactive are the calls of the source. Rule for the calls: active = hit-call score of the fitted dose curve at least 0.9, where 1 is the maximum; inactive = score below 0.9.

read-out: Thrombomodulin, THBD (gene 7056); test: BSK_3C_Thrombomodulin: BioMAP Diversity Plus: 3C Assay for Thrombomodulin Biomarker Activity (AID 2283029); settings: primary human endothelial cells (HUVEC); actives raise or lower the signal
Protocol: BSK_3C is a cell-based, multiplexed-readout assay that uses umbilical vein endothelium, a human vascular primary cell, with measurements taken at 24 hours after chemical dosing in a 96-well plate.BSK_3C_Thrombomodulin is an assay component measured in the BSK_3C assay. It measures Thrombomodulin antibody related to regulation of gene expression using ELISA technology.Data from the assay component BSK_3C_Thrombomodulin was analyzed into 1 assay endpoint. This assay endpoint, BSK_3C_Thrombomodulin, was analyzed with bidirectional fitting relative to DMSO as the negative control and baseline of activity. Using a type of binding reporter, gain or loss-of-signal activity can be used to understand changes in the signaling as they relate to the gene THBD. Furthermore, this assay endpoint can be referred to as a primary readout, because this assay has produced multiple assay endpoints where this one serves a signaling function. To generalize the intended target to other relatable targets, this assay endpoint is annotated to the gpcr intended target family, where the subfamily is rhodopsin-like receptor.
The levels of cell surface (or secreted, indicated by the prefix "s") biomarker endpoints were measured by ELISA. Overt cytotoxicity to cells in confluent adherent cultures (all systems other than the BT system) was assessed by measuring total protein levels using sulforhodamine B (SRB) staining in parallel cultures at the time of biomarker measurements, indicated as SRB endpoints. For proliferation assays for adherent cell types, individual cell types are cultured at sub-confluence and relative cell numbers quantified by SRB staining at time points optimized for each system (48 h: 3C and CASM3C systems; 72 h: BT and HDF3CGF systems; 96 h: SAg system). SRB was performed by staining cells with 0.1% SRB after fixation with 10% TCA and reading wells at 560 nm.Viability and proliferation of PBMC (T cells) was quantified by Alamar Blue reduction for the SAg and BT systems. For PBMC viability (referred to as PBMC Cytotoxicity within the assay endpoint names), cells were plated (75,000/well in a 96-well plate) and then chemical samples added for 1 h before addition of activators, SEB and TSST-1 (20 ng/mL final concentration each). Cells were incubated for 90 h. Then, Alamar Blue (20 uL/well) (Invitrogen, Cat DAL1100) was added for 6 h, and the plates were read with a fluorescence microplate reader at 546/580 nm (excitation/emission). For PBMC proliferation, cells were plated and activated as above but incubated for only 16 h prior to addition of Alamar Blue. Plates were read after 6 h.

Row | Compound | AC50 | outcome
1 | C=CC(=O)OCC(CC)CCCC (stereo not drawn) | 3.97 µM (active) | –
2 | Cc1ccc(OP(=O)(Oc2ccc(C)cc2)Oc2ccc(C)cc2)cc1 (tested in a mixture with another compound) | 3.59 µM (active) | –
3 | COc1ccc(CO)cc1 | – | inactive
4 | CCC(C)c1cc([N+](=O)[O-])cc([N+](=O)[O-])c1OC(=O)C=C(C)C (stereo not drawn) | – | inactive
5 | O=c1[nH]c(Cl)c(Cl)cc1Cl | – | inactive
6 | C=CCN(CC=C)C(=O)C(Cl)Cl | – | inactive
7 | COCC(=O)N(c1c(C)cccc1C)N1CCOC1=O | – | inactive
8 | O=c1c2ccccc2c(=O)c2c1cc(Cl)c1[nH]c3c([nH]c12)c(Cl)cc1c(=O)c2ccccc2c(=O)c13 | – | inactive
9 | O=C(CCl)c1ccccc1 | – | inactive
10 | CC(C)(C)C(=O)CCl | – | inactive
11 | Oc1cc(Cl)ccc1Cl | – | inactive
12 | CC(C)CCCCCCCOP(=O)(Oc1ccccc1)Oc1ccccc1 | 20 µM (active) | –
13 | Oc1ccc(C2(c3ccc(O)cc3)c3ccccc3-c3ccccc32)cc1 | 5.01 µM (active) and 11.3 µM (active) | –
14 | CNC(=O)Oc1cc(C)c(SC)c(C)c1 | – | inactive
15 | [Cd+2].[Cl-].[Cl-] | – | inactive
16 | O=[N+]([O-])C=Cc1ccccc1 | – | inactive
17 | O=[N+]([O-])c1ccc(Cl)cc1 | – | inactive
18 | CCCC[N+](CCCC)(CCCC)CCCC | – | inactive
19 | c1ccc(Nc2ccc3ccccc3c2)cc1 | – | inactive

Row | Compound | AC50 | outcome
20 | CCCOC(=O)c1ccccc1C(=O)OCCC | – | inactive
21 | CCCCCCCCCCCC#N | – | inactive
22 | Nc1ccc(-c2ccc(N)c(N)c2)cc1N | – | inactive
23 | O=P1(NCCCl)OCCCN1CCCl (stereo not drawn) | – | inactive
24 | CC(C)COP(=O)(OCC(C)C)OCC(C)C | – | inactive
25 | O=C1C=CC(=O)C=C1 | – | inactive
26 | CC(C)CCCCCCCOC(=O)c1ccccc1C(=O)OCCCCCCCC(C)C | – | inactive
27 | COC(C)(C)CCC[C@H](C)C/C=C/C(C)=C/C(=O)OC(C)C | – | inactive
28 | Clc1ccc(-c2ccccc2)cc1 | – | inactive
29 | CC(C)(c1cc(Cl)c(O)c(Cl)c1)c1cc(Cl)c(O)c(Cl)c1 | 20 µM (active) | –
30 | CC(C)(C)C(O)C(Oc1ccc(-c2ccccc2)cc1)n1cncn1 (stereo not drawn) | – | inactive
31 | O=C(O)CCCc1ccc(N(CCCl)CCCl)cc1 | – | inactive
32 | CC1(C)[C@H](C(=O)O[C@H](C#N)c2cccc(Oc3ccccc3)c2)[C@@H]1C=C(Br)Br | – | inactive
33 | O=S(=O)(c1ccccc1)c1ccccc1 | – | inactive
34 | CCc1cc(C)cc(CC)c1-c1c(OC(=O)C(C)(C)C)n2n(c1=O)CCOCC2 | – | inactive
35 | N#CCCCCC#N | – | inactive
36 | O=C1C(Cl)=C(Cl)C(=O)C(Cl)=C1Cl | 5.02 µM (active) | –
37 | CC(=O)/C=C/c1ccccc1 | – | inactive
38 | O=[N+]([O-])O | – | inactive
